TWEAK Fn14 block = inhibitors of TWEAK-Fn14 interaction signaling | TWEAK-stimulated Fn14 reporter cells, luciferase luminescence, 8 h | inhibition, % at 10 µM | 2% of 360,000 active; in the data active means inhibition above about 50%
LGR2 antag = inhibitors of bursicon-induced Drosophila LGR2 receptor cAMP signaling | HEK293 LGR2, CRE-luciferase, bursicon-stimulated, 4 h | 0.35% of 380,000 active | inhibition, % at 9.99 µM;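 active means drop in luminescence signal, shown as inhibition above about 50% in the replicate tests, limit read from the data, passing the limit was not always enough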;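 further: agonist challenge used bursicon conditioned medium at about half maximal strength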
PAX8 reporter = inhibitors of PAX8 transcriptional activity in RMG-I cells; AID 652154; inhibition, % at 12.6 µM; 1.2% of 360,000 active; RMG-I TPO-luciferase reporter, SteadyGlo, 24 h;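 active means mean replicate inhibition at least 60% with every replicate also reaching 60%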;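 further: luciferase light reporting Pax8 driven TPO promoter activity; plate controls were median of neutral control wells for no effect and mitoxantrone controls for full effect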
EWS-Fli inh = inhibitors of EWS/Fli oncoprotein transcriptional activity; A673 NR0B1-luciferase reporter, viability-normalised; AID 651661; inhibition, % at 12.6 µM; 0.67% of 350,000 active;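 active means mean inhibition of at least 50% after viability correction, with every replicate also passing that limit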;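 further: firefly luciferase signal divided by Alamar Blue viability fluorescence both relative to DMSO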
TROY signal inh = TROY signaling inhibition; Q293 LMP1-TROYcd NF-kB luciferase reporter, 4 h; inhibition, % at 10 µM; 0.98% of 360,000 active; AID 1347056;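 active means compounds whose plate-normalised and pattern-corrected inhibition of the luciferase reporter signal at the single screening dose is 50% or more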
LMP1 NFkB inh = reduces LMP1-driven NF-kappaB luciferase signal; inhibition, % at 12.5 µM; 0.69% of 350,000 active; AID 504558; LMP1-induced NF-kappaB luciferase reporter cells, luminescence; in the data active means inhibition above about 41%;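 further: 0% = neutral control wells and 100% = reference inhibitor control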
Numbers without * were called inactive; ? = inconclusive; · = not tested or not shown. A selection: hits, their analogues and other compounds. The true share with any hit is near 3.2%.

SMILES	TWEAK Fn14 block	LGR2 antag	PAX8 reporter	EWS-Fli inh	TROY signal inh	LMP1 NFkB inh
O=C(NCc1ccccc1)C1=C[C@H](C2CCCCC2)C[C@H](OCCCCO)O1	-8.7	-1.0	-13.8	-1.7	-28.8	-1.5
CCCC(=O)Nc1nc(C)c(-c2csc(Nc3cc(OC)ccc3OC)n2)s1	-14.3	8.5	48.2	32.0	21.5	-3.4
COc1ccccc1-c1ccc([C@H]2[C@@H](CO)N(C(=O)NC3CCCC3)[C@H]2C#N)cc1	·	-11.2	-38.4	4.6	·	·
COc1ccc(C(CC(=O)c2ccc(C)cc2)Sc2ccccc2N)cc1 (stereo not given)	70.0*	31.9	-71.6	-1.9	11.2	-50.3
CCOC(=O)c1cnc(SC)nc1Oc1cccc(NS(=O)(=O)c2ccccc2)c1	54.6*	·	1.7	·	-10.2	-2.9
CCNc1nc(NCC)nc(OCCOC(=O)COc2ccc(Cl)cc2Cl)n1	86.2*	·	·	·	·	-6.5
CCN1CCc2nc(NC(=O)c3ccccc3)sc2C1	84.6*	·	·	·	49.6	36.2
CCC(C)(C)c1ccc(OCCCC[n+]2ccccc2)c(C(C)(C)CC)c1	78.9*	19.2	87.6*	27.4	51.4*	14.7
CCOC(=O)N1C/C(=C\c2ccccc2)C(=O)/C(=C/c2ccccc2)C1	0.1	29.0	9.7	46.5	73.7*	-49.0
C[C@@H]1CCCCO[C@H](CN(C)CC2CCCCC2)[C@H](C)CN([C@H](C)CO)C(=O)c2cc(NS(=O)(=O)c3ccccc3)ccc2O1	·	?	92.3*	-8.9	·	·
O=C(Nc1ccc(F)cc1)c1nc(S(=O)(=O)Cc2ccccc2)ncc1Cl	79.3*	-4.0	104.0*	55.6*	69.2*	-1.6
CCC(C)(C)NC(=O)CN(C(=O)CCC(=O)Nc1nccs1)c1ccc2c(c1)OCCO2	64.1*	-0.6	-30.6	14.3	52.4*	4.4
CC(C)=CCc1c(O)cc2oc3c(CC=C(C)C)c(O)c(O)c(CC=C(C)C)c3c(=O)c2c1O	81.7*	·	·	33.6	58.2*	1.8
CCC(C)NC(=O)c1c(N)n(/N=C/c2ccccn2)c2nc3ccccc3nc12 (stereo not given)	63.8*	8.9	·	·	31.5	1.2
CCCOc1ccc(C(=O)N/N=C/c2c[nH]c3ccc(Br)cc23)cc1	7.9	2.5	-12.5	3.2	-11.5	4.5
C/C=C/c1ccc2c(c1)O[C@H](CN(C)Cc1ccc(C(=O)O)cc1)[C@H](C)CN([C@H](C)CO)S2(=O)=O	·	-17.2	-22.1	-5.6	·	·
Nc1nc2c(ncn2C2C[C@H](O)[C@@H](CO)O2)c(=O)[nH]1 (stereo not given in full)	7.9	35.2	-3.6	8.0	-4.4	-0.4
CC1(Cc2ccc(Cl)cc2)C(=O)Nc2ccc(S(=O)(=O)NC3CCCCC3)cc21 (stereo not given)	17.4	36.7	5.7	-0.6	21.0	·
CCS(=O)(=O)N1CC(=O)N2[C@H](CO)[C@@H](c3ccc(-c4ccccc4F)cc3)[C@H]2C1	·	-3.2	80.7*	10.7	·	·
COc1ccccc1N1CCN(C(=S)Nc2ccc3nc(N4CCOCC4)cc(C)c3c2)CC1	51.6*	26.5	17.9	·	36.6	18.8
CN(C)C(=O)C[C@H]1C[C@@H]2c3cc(NC(=O)c4ccc5c(c4)OCO5)ccc3O[C@@H]2[C@@H](CO)O1	·	8.5	·	-9.7	·	·
CCN(CC)c1ccc(/C=N/n2nnnc2N)c(O)c1	-0.1	·	·	·	11.1	2.2
N#CCc1nc(-c2cc3ccccc3oc2=O)cs1	-20.0	·	-46.1	-32.8	-42.9	1.0
O=C(C1CCOCC1)N1CC(=O)N2[C@H](CO)[C@H](c3ccc(C#CC4CC4)cc3)[C@H]2C1	·	1.4	-14.0	9.4	·	·
O=C(O)/C=C/C(=O)N1CCN(c2ccccc2F)CC1	11.4	-1.0	1.6	-32.0	74.5*	-0.2
SMILES	TWEAK Fn14 block	LGR2 antag	PAX8 reporter	EWS-Fli inh	TROY signal inh	LMP1 NFkB inh
CC(C)CCNC(=O)C(c1ccncc1)N(Cc1cccs1)C(=O)Cn1nnc(-c2ccc(F)cc2)n1 (stereo not given)	-3.1	·	79.7*	·	-9.2	12.8
CCOc1ccccc1CNS(=O)(=O)c1ccc(-c2cnc(C3CC3)o2)cc1	32.6	-3.4	36.3	59.0*	56.3*	29.9
CC(=O)c1cccc(-c2ccnc3c2CC(C(=O)NCC2CCOCC2)O3)c1 (stereo not given)	6.2	-6.6	35.9	66.1*	25.5	·
COc1ccccc1NC(=O)Nc1ccc(Cl)c(S(=O)(=O)Nc2ccccc2OC)c1	29.8	3.7	-8.9	·	13.3	6.6
CO[C@@H]1CN(C)C(=O)c2ccc(NC(=O)c3ccc(F)cc3)cc2OC[C@H](C)NC[C@H]1C	·	14.7	0.7	-9.2	·	·
CC(=O)c1ccc(NC(=O)Nc2ccncc2)cc1	57.6*	-11.7	-45.3	-2.0	5.3	-6.6
O=C(Nc1ccccc1Cl)N1CCN(c2ccccn2)CC1	101.1*	8.9	8.3	·	-1.3	2.9
CCOc1ccc(-n2nnnc2-c2nc3ccccc3s2)cc1	74.3*	26.9	-41.7	·	61.7*	2.8
COC(=O)[C@@H]1[C@@H](CO)[C@@H]2Cn3c(ccc(-c4cccc(F)c4)c3=O)[C@@H]2N1CC1CCCC1	·	5.8	64.0*	5.7	·	·
O=C(OCC(=O)N1CCN(C(=O)c2ccco2)CC1)c1cccc(S(=O)(=O)N2CCc3ccccc32)c1	11.0	15.2	100.6*	-4.5	21.5	4.3
CC(=O)Nc1ccc2nc(NC(=O)COc3ccccc3C)sc2c1	-3.6	-26.4	-20.4	-12.4	20.3	-1.4
CC(=Cc1ccccc1)C(=O)c1ccccc1	-6.6	1.9	-4.9	-5.9	-16.1	-7.7
Cc1ccc(S(=O)(=O)N(C)C[C@@H]2OCCCC[C@@H](C)Oc3ccc(NS(=O)(=O)c4ccc(Cl)cc4)cc3C(=O)N([C@H](C)CO)C[C@@H]2C)cc1	·	0.2	6.2	4.2	·	·
O=C(Cc1cccc2ccccc12)Nc1ccc(OC(F)F)c(Cl)c1	-43.5	-1.1	26.7	-12.0	-6.0	-7.5
C[C@@H]1CCCCO[C@H](CN(C)C(=O)CCCN(C)C)[C@@H](C)CN([C@H](C)CO)C(=O)c2cc(NC(=O)Nc3cccc4ccccc34)ccc2O1	·	-2.0	-1.4	3.6	·	·
O=C(C[C@H]1C[C@@H]2c3cc(NC(=O)c4ccc5c(c4)OCO5)ccc3O[C@@H]2[C@@H](CO)O1)NCC(F)(F)F	·	-8.7	0.8	-1.9	·	·
Cc1ccsc1C1C(C#N)=C(N)Oc2n[nH]c(C)c21 (stereo not given)	61.1*	9.3	11.6	0.7	6.1	-12.4
CN(C)C(=O)[C@H]1[C@H](CO)[C@H]2Cn3c(ccc(C4=CCCC4)c3=O)[C@H]2N1C(=O)Cc1cccnc1	·	-2.3	-1.2	-3.5	·	·
COc1ccc(C=Cc2ccc3ccccc3n2)c(OC)c1	1.9	-21.6	-93.1	49.3	-5.6	44.6*
COc1ccc(-c2cc3nc(NCCN4CCCC4)n(C)c(=O)c3s2)cc1OC	-14.6	28.8	-18.3	-0.5	-25.3	·

From PubChem BioAssay
